According to PubChem BioAssay (Tox21):
Active and inactive are the calls of the source. Unless noted, calls follow the shape of the dose curve; as a rule, active = well fitted curve in the direction sought with a large enough effect in the repeat runs; inconclusive = weak or mixed curves; inactive = no such curve, though single readings can be large; an effect the other way counts as inactive or inconclusive.

Assays:
[1] = qHTS assay to identify small molecule antagonists of the thyroid receptor (TR) signaling pathway - cell viability counter screen (AID 743064); also: nearly all actives have a fitted effect of over 50% in size
In short: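 GH3.TRE-Luc rat pituitary cells carrying a TRE-luciferase reporter were treated with compound plus 1 nM T3 (final) for 23.5 h at 37 °C. Viability was then read in the same wells by CellTiter-Fluor fluorescence after a further 30 min.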

[2] = qHTS assay to identify small molecule antagonists of the thyroid receptor (TR) signaling pathway (AID 743065); also: nearly all actives have a fitted effect of over 55% in size
In short: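 Antagonism measured as loss of luciferase signal in GH3 cells stably carrying a TRE-luciferase reporter, co-treated with compound and T3 (1 nM final) for 23.5 h at 37 C. Viability was read in the same well by CellTiter-Fluor.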

[3] = tested on: thyroid hormone receptor (rat, GH3 cells); assay: qHTS assay to identify small molecule agonists of the thyroid receptor (TR) signaling pathway (AID 743066; calls by dose curve)
[4] = target: Estrogen receptor (Homo sapiens) (UniProt P03372); assay: qHTS assay to identify small molecule antagonists of the estrogen receptor alpha (ER-alpha) signaling pathway (AID 743069; active = well fitted curve in the direction sought with a large enough effect in the signal ratio in the repeat runs, not every such curve was filed as active; inconclusive = weak or mixed curves, or effect the other way; inactive = no such curve, though single readings can be large or run the other way; the % refers to the signal ratio)
Chain of Estrogen receptor (Homo sapiens) (P03372 whole entry, looked up): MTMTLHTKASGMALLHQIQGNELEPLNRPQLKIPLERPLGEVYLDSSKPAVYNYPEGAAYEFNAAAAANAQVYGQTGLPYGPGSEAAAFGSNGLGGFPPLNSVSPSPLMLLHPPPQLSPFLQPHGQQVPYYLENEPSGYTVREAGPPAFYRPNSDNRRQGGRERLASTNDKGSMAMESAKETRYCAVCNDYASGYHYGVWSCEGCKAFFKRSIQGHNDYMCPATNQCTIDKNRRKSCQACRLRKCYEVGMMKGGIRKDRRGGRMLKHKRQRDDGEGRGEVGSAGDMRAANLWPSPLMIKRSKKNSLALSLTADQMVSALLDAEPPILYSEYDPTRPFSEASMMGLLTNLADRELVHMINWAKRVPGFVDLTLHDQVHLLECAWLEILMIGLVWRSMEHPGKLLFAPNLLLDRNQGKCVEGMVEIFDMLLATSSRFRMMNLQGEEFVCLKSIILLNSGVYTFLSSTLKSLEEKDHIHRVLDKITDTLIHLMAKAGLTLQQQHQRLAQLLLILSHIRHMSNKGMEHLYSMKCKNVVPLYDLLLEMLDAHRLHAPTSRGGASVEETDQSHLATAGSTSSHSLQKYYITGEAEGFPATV
In short: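 Compound effects are measured against 17beta-estradiol stimulation in HEK293 cells with a UAS-controlled beta-lactamase reporter for ER-alpha. Exposure lasts 18 hr at 37C; LiveBLAzer B/G FRET substrate follows for 2 hr at room temperature.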

[5] = target: Estrogen receptor (Homo sapiens) (UniProt P03372); assay: qHTS assay to identify small molecule agonists of the estrogen receptor alpha (ER-alpha) signaling pathway (AID 743075; calls by dose curve; also: potency is read from the fitted curve at half-maximal effect)
[6] = target: Estrogen receptor (Homo sapiens) (UniProt P03372); assay: qHTS assay to identify small molecule agonists of the estrogen receptor alpha (ER-alpha) signaling pathway using the BG1 cell line (AID 743079); details: BG1Luc4E2 cells, ERE-luciferase agonist, 22 h; also: nearly all actives have a fitted effect of over 20% in size; also: potency is read from the fitted curve at half-maximal effect
[7] = qHTS assay to identify small molecule antagonists of the estrogen receptor alpha (ER-alpha) signaling pathway using the BG1 cell line (AID 743080; calls by dose curve;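 also: BG1 cells stimulated with 17beta-estradiol alongside compound; nearly all actives have a fitted effect of over 25% in size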)
In short: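 Endogenous full-length ER-alpha in BG1-Luc-4E2 cells drives a stably integrated 4×ERE luciferase gene; compounds were tested against 17beta-estradiol over 21.5 h, with luminescence and multiplexed viability fluorescence recorded.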

[8] = qHTS assay to identify small molecule antagonists of the estrogen receptor alpha (ER-alpha) signaling pathway using the BG1 cell line - cell viability counter screen (AID 743081);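 also: compound given together with 17beta-estradiol as the ER stimulus; nearly all actives have a fitted effect of over 45% in size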
[9] = target: Aromatase (Homo sapiens) (UniProt P11511); assay: qHTS assay to identify aromatase inhibitors (AID 743083); also: nearly all actives have a fitted effect of over 55% in size
Chain of Aromatase (Homo sapiens) (P11511 whole entry, looked up): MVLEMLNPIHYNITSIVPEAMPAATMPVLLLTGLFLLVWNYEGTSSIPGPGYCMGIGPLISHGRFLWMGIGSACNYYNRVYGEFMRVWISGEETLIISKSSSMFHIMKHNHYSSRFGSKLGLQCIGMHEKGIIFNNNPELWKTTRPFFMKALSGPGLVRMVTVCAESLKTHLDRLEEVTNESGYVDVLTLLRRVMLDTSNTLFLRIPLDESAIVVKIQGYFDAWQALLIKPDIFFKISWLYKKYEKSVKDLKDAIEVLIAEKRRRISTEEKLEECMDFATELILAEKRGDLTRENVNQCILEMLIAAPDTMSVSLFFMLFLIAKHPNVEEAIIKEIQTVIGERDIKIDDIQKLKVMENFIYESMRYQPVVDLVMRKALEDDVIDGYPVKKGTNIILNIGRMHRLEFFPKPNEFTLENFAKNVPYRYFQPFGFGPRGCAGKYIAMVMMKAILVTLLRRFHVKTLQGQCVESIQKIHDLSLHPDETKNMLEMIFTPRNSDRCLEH

[10] = qHTS assay to identify aromatase inhibitors - cell viability counter screen (AID 743084);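 also: cells stimulated with testosterone during compound exposure; nearly all actives have a fitted effect of over 55% in size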
[11] = target: Aryl hydrocarbon receptor (Homo sapiens) (UniProt P35869); assay: qHTS assay to identify small molecule that activate the aryl hydrocarbon receptor (AhR) signaling pathway (AID 743085);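 also: HG2L7.5c1 human HepG2 liver cells with stably integrated DRE-driven firefly reporter; nearly all actives have a fitted effect of over 15% in size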
Chain of Aryl hydrocarbon receptor (Homo sapiens) (P35869 whole entry, looked up): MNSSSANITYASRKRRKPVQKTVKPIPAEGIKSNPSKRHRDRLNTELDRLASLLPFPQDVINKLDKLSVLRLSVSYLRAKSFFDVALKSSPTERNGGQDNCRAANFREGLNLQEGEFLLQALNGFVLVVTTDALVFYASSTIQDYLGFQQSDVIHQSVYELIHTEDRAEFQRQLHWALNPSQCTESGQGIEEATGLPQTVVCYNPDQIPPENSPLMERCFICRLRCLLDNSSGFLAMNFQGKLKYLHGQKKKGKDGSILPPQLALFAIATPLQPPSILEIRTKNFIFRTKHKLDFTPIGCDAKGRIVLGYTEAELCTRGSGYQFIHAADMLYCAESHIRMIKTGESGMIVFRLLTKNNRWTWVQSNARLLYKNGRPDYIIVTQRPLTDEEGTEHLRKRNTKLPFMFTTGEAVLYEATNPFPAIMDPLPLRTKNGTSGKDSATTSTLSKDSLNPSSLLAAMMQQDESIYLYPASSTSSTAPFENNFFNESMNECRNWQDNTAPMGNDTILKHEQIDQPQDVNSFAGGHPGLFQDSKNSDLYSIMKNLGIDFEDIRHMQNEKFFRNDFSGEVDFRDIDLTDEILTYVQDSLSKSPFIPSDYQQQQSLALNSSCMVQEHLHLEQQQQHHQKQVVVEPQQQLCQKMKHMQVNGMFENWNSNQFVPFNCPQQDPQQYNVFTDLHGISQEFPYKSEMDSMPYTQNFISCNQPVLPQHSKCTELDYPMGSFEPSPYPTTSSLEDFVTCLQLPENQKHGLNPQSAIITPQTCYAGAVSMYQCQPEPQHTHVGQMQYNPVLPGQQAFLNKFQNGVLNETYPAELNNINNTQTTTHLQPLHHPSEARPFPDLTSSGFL
In short: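 HepG2 cells (HG2L7.5c1) stably carrying a firefly luciferase reporter driven by 20 dioxin responsive elements were exposed to compound for 24 h at 37C after a 5 h settling period; luminescence rise (ONE-Glo) indicated activation.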

[12] = qHTS assay to identify small molecule that activate the aryl hydrocarbon receptor (AhR) signaling pathway - cell viability counter screen (AID 743086);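 also: HepG2 liver cells carrying the AhR DRE luciferase reporter; nearly all actives have a fitted effect of over 45% in size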
In short: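 Cytotoxicity counter screen: CellTiter-Fluor signal (30 min, 37 C) in 4000 HepG2 cells/well carrying the DRE-luciferase reporter, following 24 h compound exposure at 37 C.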

[13] = target: Peroxisome proliferator-activated receptor gamma (Homo sapiens) (UniProt P37231); assay: qHTS assay to identify small molecule agonists of the peroxisome proliferator-activated receptor gamma (PPARg) signaling pathway (AID 743094; active = well fitted activation curve with a large enough effect in the signal ratio in the repeat runs, not every such curve was filed as active; inconclusive = weak or mixed curves, or effect the other way; inactive = no such curve, though single readings can be large or run the other way; the % refers to the signal ratio)
Chain of Peroxisome proliferator-activated receptor gamma (Homo sapiens) (P37231 whole entry, looked up): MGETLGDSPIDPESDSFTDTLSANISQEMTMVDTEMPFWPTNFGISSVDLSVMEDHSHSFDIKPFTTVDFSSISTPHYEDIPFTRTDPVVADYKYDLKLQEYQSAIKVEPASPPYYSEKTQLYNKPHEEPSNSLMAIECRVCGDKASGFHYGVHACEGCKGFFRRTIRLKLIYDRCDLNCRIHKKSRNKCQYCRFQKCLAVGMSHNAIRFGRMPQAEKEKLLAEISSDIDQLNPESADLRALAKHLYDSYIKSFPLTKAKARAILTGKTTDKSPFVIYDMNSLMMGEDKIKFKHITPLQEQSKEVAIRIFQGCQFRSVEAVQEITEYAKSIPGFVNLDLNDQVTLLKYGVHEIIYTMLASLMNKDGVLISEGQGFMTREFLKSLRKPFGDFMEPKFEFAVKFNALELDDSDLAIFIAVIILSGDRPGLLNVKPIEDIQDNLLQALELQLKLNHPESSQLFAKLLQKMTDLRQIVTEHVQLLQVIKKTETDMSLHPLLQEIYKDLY
In short: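 Quantitative HTS agonist mode: stable HEK293H line with UAS-beta-lactamase reporter under PPARg control, 17 h compound exposure at 37C, fluorescence after 1 h FRET substrate loading at room temperature.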

[14] = target: Peroxisome proliferator-activated receptor gamma (Homo sapiens) (UniProt P37231); assay: qHTS assay to identify small molecule antagonists of the peroxisome proliferator-activated receptor gamma (PPARg) signaling pathway (AID 743191; calls by dose curve; also: nearly all actives have a fitted effect of over 30% in size)
In short: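 Beta-lactamase reporter under UAS control in HEK293H PPARg-bla cells; compound treatment 17 h at 37C. Read-out: fluorescence intensity after 1 h room-temperature incubation with LiveBLAzer B/G FRET substrate.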

[15] = qHTS assay to identify small molecule antagonists of the peroxisome proliferator-activated receptor gamma (PPARg) signaling pathway - cell viability counter screen (AID 743194); details: Potency: co-treated with 50 nM rosiglitazone; also: nearly all actives have a fitted effect of over 55% in size
In short: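 Viability was measured as CellTiter-Glo luminescence in GeneBLAzer PPARg UAS-bla HEK293H cells. These cells had been exposed 17 h at 37 C to compounds together with rosiglitazone at 50 nM final, with the beta-lactamase readout taken in the same wells.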

[16] = qHTS assay for small molecule agonists of the antioxidant response element (ARE) signaling pathway (AID 743202; active = well fitted activation curve with a large enough effect in the signal ratio in the repeat runs, not every such curve was filed as active; inconclusive = weak or mixed curves, or effect the other way; inactive = no such curve, though single readings can be large or run the other way; the % refers to the signal ratio)
In short: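 An ARE-responsive beta-lactamase gene stably integrated in HepG2 cells serves as reporter. After 5 h plating and 16 h compound incubation at 37 C, fluorescence of the B/G FRET substrate was measured.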

[17] = qHTS assay for small molecule agonists of the antioxidant response element (ARE) signaling pathway - cell viability counter screen (AID 743203; calls by dose curve; also: nearly all actives have a fitted effect of over 55% in size)
In short: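 Seeded at 2,000 cells/well, ARE-bla HepG2 cells were incubated 5 hrs before compound addition. After 16 hrs of treatment at 37C with 5% CO2, CellTiter-Glo reagent was added and luminescence read 30 min later.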

[18] = qHTS assay for small molecule activators of the heat shock response signaling pathway - cell viability counter screen (AID 743209); also: nearly all actives have a fitted effect of over 50% in size
In short: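 First, HSE-bla HeLa cells were seeded at 1500 cells/well and kept overnight at 37 C. Next, compounds were pinned in and incubated 5 h. After the FRET substrate step, CellTiter-Glo was added and luminescence read 30 min later.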

[19] = qHTS assay for small molecule activators of the heat shock response signaling pathway (AID 743210; active = well fitted activation curve with a large enough effect in the signal ratio in the repeat runs, with a control signal flat, not every such curve was filed as active; inconclusive = weak or mixed curves; the % refers to the signal ratio;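 also: HeLa cells with beta-lactamase reporter driven by heat shock elements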)
In short: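 In HSE-bla HeLa cells, 5 h compound incubation (37 C) precedes addition of LiveBLAzer B/G substrate; after 2.5 h at room temperature, fluorescence intensity indicates reporter induction.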

[20] = qHTS assay to identify small molecule antagonists of the estrogen receptor alpha (ER-alpha) signaling pathway - cell viability counter screen (AID 743074; calls by dose curve;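 also: HEK293 cells carrying ER-alpha-UAS-bla reporter stimulated with 17beta-estradiol; nearly all actives have a fitted effect of over 45% in size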)
% is scaled to controls: 0 for no effect and ±100 for the full control effect.

CC(Cl)(Cl)[N+](=O)[O-]
inactive: Potency [1] | Potency [2] | Potency [3] | Potency [4] | Potency [5] | activation ([6]; at 70.3 µM (top of the series)) -5.99% | Potency [7] | Potency [8] | Potency [9] | Potency [10] | Potency [11] | outcome [12] | outcome [13] | Potency [14] | Potency [15] | Potency [16] | Potency [17] | Potency [18] | outcome [19]

O=C(CCCN1CCC(n2c(=O)[nH]c3ccccc32)CC1)c1ccc(F)cc1
inactive: Potency [1] | Potency [2] | Potency [3] | Potency [4] | outcome [20] | Potency [5] | activation ([6]; at 32.5 µM (top of the series)) -6.79% | Potency [7] | Potency [8] | Potency [9] | Potency [10] | outcome [12] | outcome [13] | Potency [15] | Potency [17] | Potency [18] | outcome [19]

CSc1nc(N=[N+]=[N-])nc(NC(C)C)n1
inactive: Potency [1] | Potency [2] | Potency [3] | Potency [4] | outcome [20] | Potency [5] | activation ([6]; at 70.3 µM (top of the series)) 2.14% | Potency [7] | Potency [8] | Potency [9] | Potency [10] | outcome [12] | outcome [13] | Potency [17] | outcome [19]

CSc1ccc(C(=O)C(C)(C)N2CCOCC2)cc1
active: Potency [5] 61.6 µM [inconclusive] | Potency [6] 3.44 µM
inactive: Potency [1] | Potency [2] | Potency [3] | Potency [4] | Potency [7] | Potency [8] | Potency [9] | Potency [10] | Potency [11] | outcome [12] | outcome [13] | Potency [14] | Potency [15] | Potency [16] | Potency [17] | Potency [18] | outcome [19]

CC1(C)CON(Cc2ccccc2Cl)C1=O
inactive: Potency [1] | Potency [2] | Potency [3] | Potency [4] | outcome [20] | Potency [5] | Potency [7] | Potency [8] | Potency [9] | Potency [10] | Potency [11] | outcome [12] | Potency [14] | Potency [17]

O=S(=O)(O)C(F)(F)C(F)(F)C(F)(F)C(F)(F)C(F)(F)C(F)(F)F
inactive: Potency [1] | Potency [2] | Potency [3] | Potency [4] | Potency [5] | activation ([6]; at 70.3 µM (top of the series)) -0.729% | Potency [7] | Potency [8] | Potency [9] | outcome [12] | outcome [13] | Potency [14] | Potency [17] | Potency [18] | outcome [19]
